Binding signal data for one sequence are collected here from publication PMC7862700, “An all-to-all approach to the identification of sequence-specific readers for epigenetic DNA modifications on cytosine”.

Holding throughout (assay): DAPPL (digital affinity profiling via proximity ligation, sequencing); 10 mM Tris-HCl pH 7.5, 50 mM NaCl, 1 mM DTT, 4% glycerol, room temperature, 30 min; GST-TFs on glutathione beads, 16-mer random dsDNA library, 0.1% formaldehyde crosslink after washing; high values mean tight binding
For one assay, the target named is T1, FEV (Homo sapiens, UniProt Q99581 1-238).
T1 sequence: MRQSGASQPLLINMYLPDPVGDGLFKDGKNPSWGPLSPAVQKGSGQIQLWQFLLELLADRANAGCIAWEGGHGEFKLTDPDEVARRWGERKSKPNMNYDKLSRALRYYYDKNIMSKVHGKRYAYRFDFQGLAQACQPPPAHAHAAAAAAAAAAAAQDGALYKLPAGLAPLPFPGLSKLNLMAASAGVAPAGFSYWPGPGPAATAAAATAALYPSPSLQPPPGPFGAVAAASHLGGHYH
As to conditions: protein: recombinant; tags: N-terminal GST; dsDNA, one strand shown. In outline: (§1)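 A tag-only sample was pooled with DNA-barcoded human transcription factors that had been expressed in yeast as GST fusions and captured on glutathione beads. The pools were incubated for 30 min at room temperature with 200 nmole of a random double-stranded 16-mer DNA library in Tris/NaCl/DTT/glycerol buffer, then washed, crosslinked with 0.1% formaldehyde, proximity-ligated (BsaI/T4 ligase, 1 h, 37 °C), PCR-amplified and sequenced on an Illumina NextSeq500. Binding signal is each hexamer's read frequency for a factor divided by its frequency for the tag-only sample.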

The next assay has as its target ETV5 (Homo sapiens, UniProt P41161 1-510). As to conditions: protein: recombinant; tags: N-terminal GST; dsDNA, one strand shown. In outline:
as §1

A further assay addresses HSF1 (Homo sapiens, UniProt Q00613 1-529). As to conditions: protein: recombinant; tags: N-terminal GST; chain copies: 3; dsDNA, one strand shown. In outline: as §1
The target in the next assay is T2, SPIC (Homo sapiens, UniProt Q8N5J4 1-248).
T2 sequence: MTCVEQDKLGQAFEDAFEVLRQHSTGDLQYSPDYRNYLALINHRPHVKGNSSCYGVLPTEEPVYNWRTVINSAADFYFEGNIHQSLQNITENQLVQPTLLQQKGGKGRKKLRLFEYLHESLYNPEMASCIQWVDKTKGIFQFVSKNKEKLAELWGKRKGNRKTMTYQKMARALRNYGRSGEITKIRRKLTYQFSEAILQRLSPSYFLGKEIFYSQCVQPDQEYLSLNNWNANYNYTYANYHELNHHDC
The conditions noted are these: protein: recombinant; tags: N-terminal GST; dsDNA, one strand shown. In outline:
as §1

Another assay addresses ELF4 (Homo sapiens, UniProt Q99607 1-663). The conditions noted are these: protein: recombinant; tags: N-terminal GST; dsDNA, one strand shown. In outline: as §1
The next assay has as its target T3, ELK4 (Homo sapiens, UniProt P28324-2 1-405).
T3 sequence: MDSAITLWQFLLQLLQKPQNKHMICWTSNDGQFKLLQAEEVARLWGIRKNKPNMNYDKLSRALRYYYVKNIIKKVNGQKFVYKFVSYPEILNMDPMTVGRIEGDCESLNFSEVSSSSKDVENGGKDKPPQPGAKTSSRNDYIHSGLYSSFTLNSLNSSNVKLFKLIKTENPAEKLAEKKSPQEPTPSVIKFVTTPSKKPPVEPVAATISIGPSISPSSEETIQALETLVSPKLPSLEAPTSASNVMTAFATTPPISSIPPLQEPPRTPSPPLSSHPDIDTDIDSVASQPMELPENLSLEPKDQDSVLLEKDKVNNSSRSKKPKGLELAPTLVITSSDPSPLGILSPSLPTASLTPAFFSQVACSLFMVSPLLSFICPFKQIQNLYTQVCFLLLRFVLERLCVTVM
As to conditions: protein: recombinant; tags: N-terminal GST; dsDNA, one strand shown. In outline: as §1

Another assay concerns the target T4, ETV2 (Homo sapiens, UniProt O00321 1-342).
T4 sequence: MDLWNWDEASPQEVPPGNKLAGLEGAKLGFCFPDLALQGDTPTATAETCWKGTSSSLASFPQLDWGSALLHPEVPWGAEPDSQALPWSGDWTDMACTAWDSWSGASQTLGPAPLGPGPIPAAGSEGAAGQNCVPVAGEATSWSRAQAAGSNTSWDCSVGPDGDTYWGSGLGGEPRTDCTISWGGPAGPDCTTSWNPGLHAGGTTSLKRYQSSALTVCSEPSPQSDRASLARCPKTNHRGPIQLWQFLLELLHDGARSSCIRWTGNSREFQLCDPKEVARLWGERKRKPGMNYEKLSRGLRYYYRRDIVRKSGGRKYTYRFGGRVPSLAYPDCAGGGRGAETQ
The conditions noted are these: protein: recombinant; tags: N-terminal GST; dsDNA, one strand shown. In outline: as §1

Another assay deals with T5, ELF3 (Homo sapiens, UniProt P78545 1-371).
T5 sequence: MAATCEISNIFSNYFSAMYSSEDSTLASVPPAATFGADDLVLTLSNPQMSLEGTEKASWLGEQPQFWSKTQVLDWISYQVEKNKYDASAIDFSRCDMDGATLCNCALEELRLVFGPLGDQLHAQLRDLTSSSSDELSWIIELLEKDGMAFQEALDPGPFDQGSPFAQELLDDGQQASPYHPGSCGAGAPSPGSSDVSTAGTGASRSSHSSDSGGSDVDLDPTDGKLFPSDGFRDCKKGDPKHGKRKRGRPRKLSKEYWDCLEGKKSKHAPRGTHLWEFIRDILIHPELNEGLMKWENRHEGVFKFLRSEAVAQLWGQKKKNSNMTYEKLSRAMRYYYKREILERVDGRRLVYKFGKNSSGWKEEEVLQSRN
As to conditions: protein: recombinant; tags: N-terminal GST; dsDNA, one strand shown. The method, boiled down:
as §1

A further assay has as its target CRX (Homo sapiens, UniProt O43186 1-299). As to conditions: protein: recombinant; tags: N-terminal GST; dsDNA, one strand shown. In outline:
as §1

A further assay addresses ETV1 (Homo sapiens, UniProt P50549 1-477). The conditions noted are these: protein: recombinant; tags: N-terminal GST; dsDNA, one strand shown. The method, boiled down: as §1
The target of another assay is T6, ERF (Homo sapiens, UniProt P50548 1-548).
T6 sequence: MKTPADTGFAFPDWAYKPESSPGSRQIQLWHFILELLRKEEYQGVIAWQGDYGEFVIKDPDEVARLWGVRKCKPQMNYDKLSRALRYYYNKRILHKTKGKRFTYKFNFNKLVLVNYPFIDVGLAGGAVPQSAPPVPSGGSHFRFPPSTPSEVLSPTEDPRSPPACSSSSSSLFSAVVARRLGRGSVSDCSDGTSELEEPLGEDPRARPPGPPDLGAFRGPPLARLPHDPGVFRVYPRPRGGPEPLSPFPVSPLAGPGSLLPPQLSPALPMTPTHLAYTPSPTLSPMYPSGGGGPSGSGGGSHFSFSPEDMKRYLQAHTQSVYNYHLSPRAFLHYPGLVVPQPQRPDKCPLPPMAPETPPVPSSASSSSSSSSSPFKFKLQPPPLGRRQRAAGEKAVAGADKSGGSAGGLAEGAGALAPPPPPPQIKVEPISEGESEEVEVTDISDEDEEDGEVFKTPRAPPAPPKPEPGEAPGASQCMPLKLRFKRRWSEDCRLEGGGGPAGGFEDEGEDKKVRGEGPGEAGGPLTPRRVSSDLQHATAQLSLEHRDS
As to conditions: protein: recombinant; tags: N-terminal GST; dsDNA, one strand shown. The method, boiled down: as §1

A further assay has as its target T7, ETV3L (Homo sapiens, UniProt Q6ZN32 1-361).
T7 sequence: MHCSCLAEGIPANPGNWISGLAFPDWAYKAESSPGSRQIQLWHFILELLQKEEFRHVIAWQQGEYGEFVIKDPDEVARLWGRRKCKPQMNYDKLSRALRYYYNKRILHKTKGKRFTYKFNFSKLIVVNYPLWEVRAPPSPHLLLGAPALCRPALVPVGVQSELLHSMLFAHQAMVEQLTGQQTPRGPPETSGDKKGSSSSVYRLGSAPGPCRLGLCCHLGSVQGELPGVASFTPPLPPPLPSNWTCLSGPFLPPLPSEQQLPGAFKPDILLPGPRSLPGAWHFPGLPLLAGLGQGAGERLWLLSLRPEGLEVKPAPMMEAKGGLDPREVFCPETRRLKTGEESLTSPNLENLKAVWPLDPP
The conditions noted are these: protein: recombinant; tags: N-terminal GST; dsDNA, one strand shown. The method, boiled down: as §1

The target in a further assay is T8, ETS2 (Homo sapiens, UniProt P15036 1-469).
T8 sequence: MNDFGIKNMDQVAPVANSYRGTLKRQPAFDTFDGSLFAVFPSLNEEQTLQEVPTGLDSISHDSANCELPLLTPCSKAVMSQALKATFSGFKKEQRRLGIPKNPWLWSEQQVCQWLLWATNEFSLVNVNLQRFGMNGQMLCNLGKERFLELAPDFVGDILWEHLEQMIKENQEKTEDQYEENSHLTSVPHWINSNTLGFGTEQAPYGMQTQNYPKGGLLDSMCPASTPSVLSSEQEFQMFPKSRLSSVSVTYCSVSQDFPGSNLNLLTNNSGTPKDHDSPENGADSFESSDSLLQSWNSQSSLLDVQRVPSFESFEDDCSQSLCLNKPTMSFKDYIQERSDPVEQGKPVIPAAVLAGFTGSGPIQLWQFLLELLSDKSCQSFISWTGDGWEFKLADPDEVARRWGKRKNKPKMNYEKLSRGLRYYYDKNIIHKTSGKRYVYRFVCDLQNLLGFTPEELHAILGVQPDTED
The conditions noted are these: protein: recombinant; tags: N-terminal GST; dsDNA, one strand shown. In outline:
as §1

The next assay deals with T9, SPDEF (Homo sapiens, UniProt O95238 1-335).
T9 sequence: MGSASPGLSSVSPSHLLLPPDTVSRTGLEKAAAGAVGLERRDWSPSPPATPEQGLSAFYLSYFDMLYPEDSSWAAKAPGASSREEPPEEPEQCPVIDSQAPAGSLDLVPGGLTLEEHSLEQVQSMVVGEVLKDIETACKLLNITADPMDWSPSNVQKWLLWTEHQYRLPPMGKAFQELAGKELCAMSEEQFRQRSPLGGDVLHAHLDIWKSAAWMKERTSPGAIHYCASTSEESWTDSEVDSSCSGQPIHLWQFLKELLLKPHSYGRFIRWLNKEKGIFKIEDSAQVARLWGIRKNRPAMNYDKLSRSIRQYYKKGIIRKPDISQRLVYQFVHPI
As to conditions: protein: recombinant; tags: N-terminal GST; dsDNA, one strand shown. In outline:
as §1

The target of another assay is T10, ETV7 (Homo sapiens, UniProt Q9Y603 1-341).
T10 sequence: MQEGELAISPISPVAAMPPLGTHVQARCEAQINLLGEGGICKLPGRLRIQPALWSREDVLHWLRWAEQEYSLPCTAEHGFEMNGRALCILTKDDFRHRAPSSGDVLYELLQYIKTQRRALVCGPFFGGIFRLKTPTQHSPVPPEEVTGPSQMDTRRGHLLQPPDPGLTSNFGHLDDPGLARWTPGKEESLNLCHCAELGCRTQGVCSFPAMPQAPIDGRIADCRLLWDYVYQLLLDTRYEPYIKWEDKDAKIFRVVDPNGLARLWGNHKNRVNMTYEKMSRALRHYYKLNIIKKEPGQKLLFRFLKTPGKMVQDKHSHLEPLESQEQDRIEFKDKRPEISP
As to conditions: protein: recombinant; tags: N-terminal GST; dsDNA, one strand shown. The method, boiled down:
as §1

Another assay addresses T11, ELF5 (Homo sapiens, UniProt Q9UKW6-2 1-255).
T11 sequence: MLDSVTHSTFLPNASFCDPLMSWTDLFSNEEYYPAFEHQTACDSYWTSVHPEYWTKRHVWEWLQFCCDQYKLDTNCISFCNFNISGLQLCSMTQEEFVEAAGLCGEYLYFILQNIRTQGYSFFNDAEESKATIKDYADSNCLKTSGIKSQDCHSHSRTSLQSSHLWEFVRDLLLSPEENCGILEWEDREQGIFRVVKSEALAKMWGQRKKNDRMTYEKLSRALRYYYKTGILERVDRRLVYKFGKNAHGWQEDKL
The conditions noted are these: protein: recombinant; tags: N-terminal GST; dsDNA, one strand shown. In outline:
as §1

The next assay deals with T12, ETV3 (Homo sapiens, UniProt P41162-2 1-143).
T12 sequence: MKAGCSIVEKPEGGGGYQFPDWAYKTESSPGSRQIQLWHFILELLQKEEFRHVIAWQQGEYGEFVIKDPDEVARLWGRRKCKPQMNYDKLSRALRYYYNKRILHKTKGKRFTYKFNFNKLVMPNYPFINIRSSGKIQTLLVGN
The conditions noted are these: protein: recombinant; tags: N-terminal GST; dsDNA, one strand shown. The method, boiled down:
as §1

The target of another assay is ETV6 (Homo sapiens, UniProt P41212 1-452). The conditions noted are these: protein: recombinant; tags: N-terminal GST; dsDNA, one strand shown. The method, boiled down: as §1
Chain of ETV6 (P41212 whole entry): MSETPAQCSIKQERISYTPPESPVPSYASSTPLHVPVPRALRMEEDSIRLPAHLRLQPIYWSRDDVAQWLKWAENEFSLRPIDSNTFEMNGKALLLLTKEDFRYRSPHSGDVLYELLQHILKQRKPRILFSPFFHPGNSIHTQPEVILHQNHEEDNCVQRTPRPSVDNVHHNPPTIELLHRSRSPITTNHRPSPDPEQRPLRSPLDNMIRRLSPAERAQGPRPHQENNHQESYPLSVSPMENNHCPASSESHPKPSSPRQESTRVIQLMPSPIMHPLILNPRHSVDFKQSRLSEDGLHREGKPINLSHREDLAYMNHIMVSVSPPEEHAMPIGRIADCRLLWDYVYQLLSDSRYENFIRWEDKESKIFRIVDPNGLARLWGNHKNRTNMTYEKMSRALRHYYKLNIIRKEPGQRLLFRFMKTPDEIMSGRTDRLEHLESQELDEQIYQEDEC

Chain of ETV5 (P41161 whole entry): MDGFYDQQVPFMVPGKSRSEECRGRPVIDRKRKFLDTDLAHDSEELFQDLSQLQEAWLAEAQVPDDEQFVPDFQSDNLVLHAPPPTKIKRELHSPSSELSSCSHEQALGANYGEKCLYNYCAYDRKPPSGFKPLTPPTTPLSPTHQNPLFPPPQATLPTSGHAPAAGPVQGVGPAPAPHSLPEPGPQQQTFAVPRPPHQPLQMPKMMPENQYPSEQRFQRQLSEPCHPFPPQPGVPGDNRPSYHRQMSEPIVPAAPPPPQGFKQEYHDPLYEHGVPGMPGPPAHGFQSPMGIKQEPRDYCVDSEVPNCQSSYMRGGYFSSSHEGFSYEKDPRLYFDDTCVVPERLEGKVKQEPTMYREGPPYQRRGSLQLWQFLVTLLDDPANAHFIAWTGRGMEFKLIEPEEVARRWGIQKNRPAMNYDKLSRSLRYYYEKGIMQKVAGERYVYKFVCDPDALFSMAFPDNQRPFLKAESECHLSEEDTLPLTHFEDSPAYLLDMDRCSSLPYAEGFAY
Chain of ELF4 (Q99607 whole entry): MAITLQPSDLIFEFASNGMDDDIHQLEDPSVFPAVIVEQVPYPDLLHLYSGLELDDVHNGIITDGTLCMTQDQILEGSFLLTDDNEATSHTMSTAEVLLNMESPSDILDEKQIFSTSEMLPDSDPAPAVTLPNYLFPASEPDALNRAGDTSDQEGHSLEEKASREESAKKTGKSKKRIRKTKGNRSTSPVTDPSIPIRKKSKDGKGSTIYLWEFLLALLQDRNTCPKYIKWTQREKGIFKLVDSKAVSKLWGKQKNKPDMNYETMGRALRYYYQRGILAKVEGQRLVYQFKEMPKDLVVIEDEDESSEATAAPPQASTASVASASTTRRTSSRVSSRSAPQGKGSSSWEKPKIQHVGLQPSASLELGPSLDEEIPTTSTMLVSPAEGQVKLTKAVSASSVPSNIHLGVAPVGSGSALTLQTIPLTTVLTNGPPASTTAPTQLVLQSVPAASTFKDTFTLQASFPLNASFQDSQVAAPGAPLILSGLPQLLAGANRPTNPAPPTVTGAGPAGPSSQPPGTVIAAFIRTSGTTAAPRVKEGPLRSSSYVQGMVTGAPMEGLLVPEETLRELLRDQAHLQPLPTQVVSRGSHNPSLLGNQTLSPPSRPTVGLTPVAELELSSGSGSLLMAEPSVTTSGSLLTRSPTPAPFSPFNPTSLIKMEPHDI
Chain of ETV1 (P50549 whole entry): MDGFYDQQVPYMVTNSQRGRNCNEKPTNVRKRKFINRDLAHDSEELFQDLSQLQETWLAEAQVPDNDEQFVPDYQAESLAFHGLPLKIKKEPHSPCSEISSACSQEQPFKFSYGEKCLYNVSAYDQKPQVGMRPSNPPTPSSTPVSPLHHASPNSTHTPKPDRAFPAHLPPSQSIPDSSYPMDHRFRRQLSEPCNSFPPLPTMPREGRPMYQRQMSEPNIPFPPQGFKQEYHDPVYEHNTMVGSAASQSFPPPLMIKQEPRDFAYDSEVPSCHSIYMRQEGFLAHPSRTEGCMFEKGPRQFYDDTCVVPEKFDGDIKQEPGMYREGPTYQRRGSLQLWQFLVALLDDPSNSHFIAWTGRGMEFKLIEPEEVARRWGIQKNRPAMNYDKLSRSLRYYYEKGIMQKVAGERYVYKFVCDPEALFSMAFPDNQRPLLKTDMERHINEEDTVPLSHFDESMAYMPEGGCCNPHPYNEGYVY
Chain of CRX (O43186 whole entry): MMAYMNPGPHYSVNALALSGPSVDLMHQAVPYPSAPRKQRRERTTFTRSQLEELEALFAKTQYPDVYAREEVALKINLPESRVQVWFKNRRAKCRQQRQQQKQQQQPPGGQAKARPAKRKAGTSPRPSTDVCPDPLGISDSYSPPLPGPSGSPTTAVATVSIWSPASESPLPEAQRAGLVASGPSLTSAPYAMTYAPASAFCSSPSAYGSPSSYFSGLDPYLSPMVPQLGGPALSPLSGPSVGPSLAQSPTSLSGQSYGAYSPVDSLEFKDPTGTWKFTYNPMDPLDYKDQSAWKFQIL
Chain of HSF1 (Q00613 whole entry): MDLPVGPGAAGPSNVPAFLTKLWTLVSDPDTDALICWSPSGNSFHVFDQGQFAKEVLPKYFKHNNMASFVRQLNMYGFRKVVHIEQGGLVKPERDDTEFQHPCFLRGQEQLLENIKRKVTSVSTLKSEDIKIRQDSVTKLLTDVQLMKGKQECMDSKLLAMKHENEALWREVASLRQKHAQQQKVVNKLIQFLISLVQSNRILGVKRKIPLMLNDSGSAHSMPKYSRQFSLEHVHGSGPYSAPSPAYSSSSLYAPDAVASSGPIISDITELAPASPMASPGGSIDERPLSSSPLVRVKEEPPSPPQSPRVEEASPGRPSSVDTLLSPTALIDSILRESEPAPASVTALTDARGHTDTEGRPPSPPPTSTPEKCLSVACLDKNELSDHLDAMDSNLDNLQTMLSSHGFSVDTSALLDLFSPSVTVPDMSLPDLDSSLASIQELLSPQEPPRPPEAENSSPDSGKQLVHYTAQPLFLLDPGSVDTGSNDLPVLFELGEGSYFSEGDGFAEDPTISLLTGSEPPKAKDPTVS

In the case of CTAGCT, the binding signal in the assay with FEV was 1.29 fold enrichment (6-mer frequency, TF over GST control); in the assay with ETV5, 1.31 fold enrichment (6-mer frequency, TF over GST control); with HSF1, 1.53 fold enrichment (6-mer frequency, TF over GST control); with SPIC, 1.59 fold enrichment (6-mer frequency, TF over GST control); with ELF4 it was 1.29 fold enrichment (6-mer frequency, TF over GST control); with ELK4, 1.35 fold enrichment (6-mer frequency, TF over GST control). In addition, the binding signal in the assay with ETV2 is 1.31 fold enrichment (6-mer frequency, TF over GST control); in the assay with ELF3, 1.07 fold enrichment (6-mer frequency, TF over GST control); with CRX, 1.31 fold enrichment (6-mer frequency, TF over GST control); with ETV1, 1.24 fold enrichment (6-mer frequency, TF over GST control); in the assay with ERF, 1.21 fold enrichment (6-mer frequency, TF over GST control); with ETV3L, 1.29 fold enrichment (6-mer frequency, TF over GST control). Besides, the binding signal with ETS2 is 1.25 fold enrichment (6-mer frequency, TF over GST control); with SPDEF, 1.27 fold enrichment (6-mer frequency, TF over GST control); with ETV7, 1.33 fold enrichment (6-mer frequency, TF over GST control); with ELF5, 1.27 fold enrichment (6-mer frequency, TF over GST control); in the assay with ETV3, 1.24 fold enrichment (6-mer frequency, TF over GST control); in the assay with ETV6, 1.32 fold enrichment (6-mer frequency, TF over GST control).
